From PubChem BioAssay (Tox21)
Results filed as inconclusive are left out. A call without a number means that no potency is given here. Calls of active or inactive are those of the source. Unless noted, calls come from the whole dose curve; as a rule, active = well fitted curve in the direction sought with a large enough effect in the repeat runs; inconclusive = weak or mixed curves; inactive = no such curve, though single readings can be large; an effect the other way counts as inactive or inconclusive.

Legend:
[1] = qHTS assay to identify small molecule agonists of the vitamin D receptor (VDR) signaling pathway - cell viability counter screen (AID 743224); note: series mostly up to about 63 µM; nearly all actives have a fitted effect of over 50% in size
How it was run: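 VDR-bla cell line, quantitative HTS format; 16 h compound incubation (37C, 5% CO2); ATP-based CellTiter-Glo luminescence measured in the reporter assay wells.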

[2] = qHTS assay to identify small molecule agonists of the NFkB signaling pathway - cell viability counter screen (AID 1159515; calls by dose curve; note: series mostly up to about 61 µM; nearly all actives have a fitted effect of over 55% in size)
How it was run: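 Viability in NFkB-bla ME-180 cells was measured by CellTiter-Glo luminescence, 30 min room temperature, in wells already treated 5 hr with compounds and read for reporter FRET.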

[3] = qHTS assay to identify small molecule agonists of the endoplasmic reticulum stress response signaling pathway (AID 1159516; active = well fitted activation curve with a large enough effect in the signal ratio in the repeat runs, not every such curve was filed as active; the % refers to the signal ratio)
How it was run: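 ER stress element reporter (bla) in HeLa. 1,500 cells/well, overnight attachment; 5 hr compound; 2 hr RT substrate; dual-emission fluorescence.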

[4] = qHTS assay to identify small molecule agonists of the endoplasmic reticulum stress response signaling pathway - cell viability counter screen (AID 1159517; calls by dose curve;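 note: HeLa cells carrying an ER stress response element beta-lactamase reporter; series mostly up to about 61 µM; nearly all actives have a fitted effect of over 50% in size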)
How it was run: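 Luminescence readout: CellTiter-Glo, 30 min RT, same wells as the ESRE-bla reporter read. HeLa ESRE-bla, 1,500 cells/well, o/n 37 C; cpd 5 hr 37 C/5% CO2.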

[5] = qHTS assay to identify small molecule antagonists of the retinoid-related orphan receptor gamma (ROR-gamma) signaling pathway - cell viability counter screen (AID 1159520); note: nearly all actives have a fitted effect of over 50% in size
How it was run: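 Tet-on ROR gamma CHO cells (1,000/well) were plated 4 hr, given compounds in DMSO for 2 hr at 37 C, then induced with 1 uM final doxycycline for 16 hr. Viability was read as ATP by CellTiter-Glo luminescence after 30 min.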

[6] = target: Nuclear receptor ROR-gamma (Homo sapiens) (UniProt P51449); assay: qHTS assay to identify small molecule antagonists of the retinoid-related orphan receptor gamma (ROR-gamma) signaling pathway (AID 1159521; note: nearly all actives have a fitted effect of over 50% in size; note: potency is the fitted concentration of half-maximal effect)
How it was run: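 Cells were plated, rested 4 h at 37 C, exposed to compounds for 2 h, then given 1 uM final doxycycline hyclate to induce RORγ expression. After 16 h, ONE-Glo luminescence from the ROR response element reporter was measured.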

[7] = qHTS assay to identify small molecule agonists of the AP-1 signaling pathway - cell viability counter screen (AID 1159525; calls by dose curve; note: nearly all actives have a fitted effect of over 55% in size)
How it was run: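 ME-180 AP-1-bla, 2500 cells/well, Opti-MEM + 0.5% dialyzed FBS; overnight 37 °C; cpd 15-pt titration, 5 h 37 °C; CellTiter-Glo 30 min RT; luminescence read; normalised to TOAB and DMSO controls.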

[8] = qHTS assay to identify small molecule agonists of the AP-1 signaling pathway (AID 1159526; calls by dose curve)
[9] = qHTS assay to identify small molecule agonists of the RXR signaling pathway - cell viability counter screen (AID 1159529); note: nearly all actives have a fitted effect of over 50% in size; note: potency is the fitted concentration of half-maximal effect
How it was run: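 Steps: seed RXR-alpha-UAS-bla HEK 293T cells in assay medium containing 2% charcoal-stripped FBS; incubate 5 hr; add compounds in DMSO; incubate 16 hr at 37 C; after the bla read, add CellTiter-Glo and read luminescence at 30 min.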

[10] = qHTS assay to identify small molecule antagonists of the retinoid acid receptor (RAR) signaling pathway - cell viability counter screen (AID 1159551); note: nearly all actives have a fitted effect of over 35% in size
How it was run: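 Following overnight attachment, C3RL4 reporter cells received DMSO-dissolved compounds and then retinol (1 uM final). Six hours later at 37 C, ATP content was measured by CellTiter-Glo luminescence.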

[11] = qHTS assay to identify small molecule antagonists of the retinoic acid receptor (RAR) signaling pathway (AID 1159552; note: nearly all actives have a fitted effect of over 50% in size)
How it was run: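 Retinol at 1 uM final stimulated RARE-luciferase expression in C3RL4 cells exposed to test compounds for 6 hr at 37 C. Reduced luminescence, read 30 min after detection reagent, indicated pathway antagonism.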

[12] = qHTS assay to identify small molecule agonists of the retinoic acid receptor (RAR) signaling pathway (AID 1159553); note: potency is the fitted concentration of half-maximal effect
How it was run: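 Cell line C3RL4, RARE luciferase reporter. Treatment: compounds in DMSO, 6 hr, 37 C, 5% CO2, after overnight plating. Detection: luminescence, 30 min RT after reagent.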

[13] = qHTS assay to identify small molecule agonists of the NFkB signaling pathway (AID 1159509; active = well fitted curve in the direction sought with a large enough effect in the signal ratio in the repeat runs, not every such curve was filed as active; the % refers to the signal ratio; note: series mostly up to about 61 µM)
How it was run: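 After overnight attachment, reporter cells received test compounds, DMSO or positive controls and were incubated 5 hr at 37 C. FRET substrate was then added for 1.5 hr at room temperature before dual-emission fluorescence reading.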

[14] = qHTS assay to identify small molecule antagonists of the vitamin D receptor (VDR) signaling pathway - cell viability counter screen (AID 743225); note: nearly all actives have a fitted effect of over 50% in size
How it was run: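 HEK293T VDR-bla; cpd + 1a,25-(OH)2D3 3 nM final, 16 h 37C/5% CO2; B/G FRET substrate 2 h RT; then CellTiter-Glo 30 min RT, luminescence.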

[15] = target: Retinoic acid receptor RXR-alpha (Homo sapiens) (UniProt P19793); assay: qHTS assay to identify small molecule agonists of the RXR signaling pathway (AID 1159527; calls by dose curve; note: nearly all actives have a fitted effect of over 35% in size)
Sequence of Retinoic acid receptor RXR-alpha (Homo sapiens) (P19793 whole entry, looked up): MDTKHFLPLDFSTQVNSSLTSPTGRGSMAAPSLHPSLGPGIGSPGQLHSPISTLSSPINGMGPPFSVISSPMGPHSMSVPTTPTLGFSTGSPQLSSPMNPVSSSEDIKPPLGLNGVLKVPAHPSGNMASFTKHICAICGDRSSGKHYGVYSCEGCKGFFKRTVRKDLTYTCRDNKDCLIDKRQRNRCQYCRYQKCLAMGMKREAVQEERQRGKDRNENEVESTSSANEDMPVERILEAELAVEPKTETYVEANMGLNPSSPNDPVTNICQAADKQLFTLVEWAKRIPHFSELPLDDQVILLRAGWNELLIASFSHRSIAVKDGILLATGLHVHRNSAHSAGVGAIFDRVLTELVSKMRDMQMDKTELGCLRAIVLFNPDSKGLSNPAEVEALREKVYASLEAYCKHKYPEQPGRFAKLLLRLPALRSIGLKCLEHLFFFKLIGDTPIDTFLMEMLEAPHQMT
How it was run: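 Cells plated at 2,000/well, rested 5 hr at 37 C, pin-dosed with DMSO compound solutions, incubated 16 hr, then loaded with B/G FRET substrate for 2 hr at RT before dual-emission fluorescence reading.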

[16] = qHTS assay to identify small molecule antagonists of the estrogen related receptor (ERR) signaling pathway - cell viability counter screen (AID 1224818);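 note: series mostly up to about 46 µM; viability measured after 17.5 h of compound exposure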
How it was run: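 Here, ERR cells are plated at 2,000 cells per well, allowed 6 h to attach, and treated with compounds in DMSO for 17.5 h at 37 C. CellTiter-Fluor is then added and fluorescence read after 30 min.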

[17] = qHTS assay to identify small molecule antagonists of the estrogen related receptor (ERR) signaling pathway (AID 1224819)
How it was run: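 LOPAC library screened for antagonism as reduced One-Glo luminescence in ERR reporter cells (2,000/well). Compounds were added after 6 h pre-incubation and left 18 h at 37C; reading followed a 30 min room-temperature reagent step.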

[18] = system: estrogen-related receptor alpha (ERRalpha) with PGC-1alpha coactivator, human; assay: qHTS assay to identify small molecule antagonists of the estrogen related receptor signaling pathway with the pleiotropic PPARgamma coactivator (PGC) (AID 1224821; calls by dose curve)
How it was run: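 Quantitative HTS for antagonism: PGC/ERR cells received compounds after 6 h attachment and were incubated 18 h at 37 C, with luminescence (One-Glo) as the endpoint.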

[19] = qHTS assay to identify small molecule antagonists of the estrogen related receptor signaling pathway with the pleiotropic PPARgamma coactivator (PGC) cell viability counter screen (AID 1224822;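 note: series mostly up to about 46 µM; viability read after 17.5 h compound exposure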)
How it was run: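 qHTS format, DMSO compound stocks pin-transferred onto PGC/ERR cells 6 h after plating; 17.5 h exposure at 37 C, then CellTiter-Fluor fluorescence.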

SMILES	outcome [1]	outcome [2]	outcome [3]	outcome [4]	Potency [5]	Potency [6]	outcome [7]	Potency [8]	Potency [9]	outcome [10]	outcome [11]	Potency [12]	outcome [13]	outcome [14]	outcome [15]	outcome [16]	Potency [17]	outcome [18]	outcome [19]
O=C(c1ccc(Cl)cc1)c1ccc(Cl)cc1	inactive	inactive	inactive	inactive	inactive	inactive	inactive	inactive	inactive	inactive	inactive	inactive							
COc1ccc(C(=O)Nc2ccccc2)cc1[N+](=O)[O-]			inactive	inactive	inactive	inactive	inactive	inactive		inactive	inactive	30.9 µM (active)	inactive						
CCc1ccc(C(=O)C(C)CN2CCCCC2)cc1 (centres undefined)	inactive		inactive	inactive	inactive	inactive	inactive	inactive	inactive		inactive		inactive						
O=c1c2ccccc2oc2ccccc12	inactive		inactive	inactive		inactive	inactive	inactive	inactive		inactive	27.3 µM (active)	inactive	inactive					
Nc1ccc(-c2ccc(F)cc2)cc1	inactive		inactive	inactive	inactive		inactive	inactive	inactive	inactive	inactive		inactive						
N#Cc1ccc(CC(=O)c2cccc(C(F)(F)F)c2)cc1	inactive		inactive	inactive			inactive	inactive	inactive	inactive	inactive	inactive	inactive						
C[C@]12CCC(=O)C=C1[C@@H]1C[C@@H]1[C@H]1[C@@H]3[C@@H]4C[C@@H]4[C@@]4(CCC(=O)O4)[C@@]3(C)CC[C@@H]12	inactive		inactive	inactive	inactive	7.5 µM (active)	inactive	inactive	inactive	inactive		inactive	inactive	inactive					
CCOc1cc(OCC)c(C(C)=O)cc1OCC	inactive		inactive	inactive		inactive	inactive	inactive	inactive	inactive	inactive	inactive	inactive	inactive					
CCCCOc1ccc(N)cc1	inactive		inactive	inactive		inactive	inactive	inactive	inactive	inactive	inactive		inactive	inactive					
CCOCCn1c(N2CCCN(C)CC2)nc2ccccc21	inactive		inactive	inactive	inactive	inactive	inactive	inactive	inactive	inactive	inactive	inactive	inactive	inactive					
N#C[C@@H]1CC(F)(F)CN1C(=O)CNC1CC2CCC(C1)N2c1ncccn1 (some centres undefined)			inactive	inactive	inactive	inactive	inactive	inactive	inactive	inactive	inactive	inactive	inactive	inactive					
Nc1ccccc1Nc1ccccc1	inactive		inactive	inactive	inactive	inactive	inactive	inactive	inactive		inactive		inactive	inactive					
CCCCCCCCCCCCCCCCN			inactive	inactive	inactive		inactive		inactive	inactive	inactive	inactive	inactive	inactive	inactive				
O=[N+]([O-])c1ccccc1CCO	inactive		inactive	inactive	inactive	inactive	inactive	inactive	inactive	inactive	inactive		inactive	inactive					
C=C[Si](OCC)(OCC)OCC	inactive		inactive	inactive	inactive		inactive	inactive	inactive	inactive			inactive						
CC(=O)OCC(=O)[C@@]1(O)CC[C@H]2[C@@H]3CCC4=CC(=O)C=C[C@]4(C)[C@@]3(F)[C@@H](O)C[C@@]21C			inactive	inactive	inactive	inactive	inactive	inactive	inactive	inactive			inactive	inactive					
C=C(C)C(=O)OCCCCCCCCCCOC(=O)C(=C)C	inactive		inactive	inactive	inactive		inactive	inactive	inactive	inactive	inactive		inactive	inactive					
C/C(=C(\CCO)SS/C(CCO)=C(\C)N(C=O)Cc1cnc(C)nc1N)N(C=O)Cc1cnc(C)nc1N	inactive		inactive	inactive	inactive	inactive	inactive	inactive	inactive	inactive	inactive	inactive	inactive						
NC(=O)c1ccccc1C(N)=O	inactive		inactive	inactive	inactive	inactive	inactive	inactive	34.8 µM (active)	inactive			inactive	inactive					
CCOC(OCC)OCC			inactive	inactive	inactive	inactive	inactive	inactive	inactive	inactive	inactive	inactive	inactive	inactive					
CCCCCCCCCCCCCCCCC(=O)O	inactive		inactive	inactive	inactive	inactive	inactive		inactive	inactive	inactive	inactive	inactive		inactive				
Clc1cccc(C(c2ccc3nc[nH]c3c2)n2ccnc2)c1 (centres undefined)	inactive		inactive	inactive		inactive	inactive	inactive	inactive	inactive			inactive	inactive					
O=C(Nc1ccccc1)c1cc([N+](=O)[O-])ccc1Cl	inactive		inactive	inactive	inactive	inactive	inactive	inactive	inactive	inactive			inactive	inactive		inactive	inactive	inactive	inactive
